Marburg entry inh: Marburg virus entry inhibition. Potency, µM (titrated, usually from 37.8 µM), for the others: top-dose activity change, negative = inhibition, most hits filed as inhibitors. AID 540276. hit rate 1.8% among 300,000. Marburg virus pseudotyped entry inhibition, cell reporter; calls by dose curve; tested in HEK293 cells
HCV inhibitor: HCV inhibition. Huh7.5.1 HCVcc-Cre infection, luciferase reporter, 44 h. Potency, µM (series often up to 41.8 µM), for inactives: top-dose activity change, negative = inhibition, usual class: inhibitors. hit rate 3.4% among 340,000
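Antiviral activity was scored by luciferase reporter output from cells infected with HCVcc-Cre (~0.5 moi) in presence of compound, 44 h infection period, cells seeded 1,000/well 4 h prior.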
LASV entry inh: blocks Lassa virus binding to or entry into cells. Lassa virus pseudotype entry inhibition, cell reporter. hit rate 1.2% among 300,000. Potency, µM (doses to about 37.9 µM), without a hit: at the highest dose activity change, negative = inhibition, usual class: inhibitors; calls by dose curve; tested in HEK293 cells; further: nearly all actives have a fitted effect of over 50% in size
Sm TGR inh: S. mansoni TGR enzyme inhibition. Potency, µM (highest dose often 114 µM), for inactives: at the highest dose activity change, negative = inhibition, most hits filed as inhibitors. Q962Y6. hit rate 3% among 360,000. purified TGR, DTNB reduction, TNB absorbance 405 nm; further: nearly all actives have a fitted effect of over 60% in size
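TGR 20 nM + NADPH 100 uM (dispensed conc.), cpd preinc 15 min RT; start with NADPH (500 uM addition) then DTNB (15 mM addition). Kinetic TNB absorbance, 405 nm filter. Four-parameter Hill fit across titration.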
RE007 growth inh: less growth of the S. pombe RE007 Vpr strain; S. pombe RE007 Vpr strain, BacTiter-Glo ATP luminescence, 24 h; Potency, µM (series often up to 92.2 µM), without a hit: top-dose activity change, negative = less growth, most hits filed as inhibitors; hit rate 0.21% among 360,000; active means well fitted falling curve with a large enough effect; inconclusive means small, poorly fitted or top-dose-only effect; inactive means no such curve, though single readings can be large or run the other way; further: nearly all actives have a fitted effect of over 50% in size
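Fission yeast RE007 carrying one integrated HIV-1 vpr copy, seeded at OD 0.01 in PMG+AL medium with 23 nL pinned compound. Grown 24 h at 30 degrees; viability read by BacTiter-Glo luminescence after 5 min.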
FMDV inh: antivirals against foot and mouth disease virus; AID 1159524; hit rate 1.2% among 410,000; FMDV antiviral cell-based qHTS; Potency, µM (titrated, usually from 57.9 µM), without a hit: at the highest dose activity change, negative = inhibition, usual class: inhibitors; calls by dose curve; tested in HEK293T cells; further: read-out not given here; nearly all actives have a fitted effect of over 45% in size
Numbers without * were called inactive; ? = inconclusive; . = no result shown; [ ] = another dose, or the depositor's remark. Sampled rows, rich in hits. Any-hit rate of the full collection: about 7.2%. Unless noted, the call rests on the fitted dose curve; in most records, active means well fitted curve in the direction sought with a large enough effect; inconclusive means small, poorly fitted or top-dose-only effect, or another doubt; inactive means no such curve, though single readings can be large; an effect the other way counts as inactive or inconclusive. On the % scale 0 is the no-effect control and ±100 the full control effect; potency means the concentration at half of the fitted maximal effect.

SMILES | Marburg entry inh | HCV inhibitor | LASV entry inh | Sm TGR inh | RE007 growth inh | FMDV inh
Cc1cccc(/C(N)=N/OC(=O)N2CCOCC2)c1 | 23µM* | ? | 16µM* | 17% | -19% | .
O=C(C[C@@H]1C/C=C\C[C@@H](NC(=O)OCC2c3ccccc3-c3ccccc32)C(=O)OC[C@@H](Cc2ccccc2)NC1=O)NCCO | . | 2µM* | . | . | -7% | -11%
CCC(c1nnc(SCC(=O)Nc2ccc(Cl)cc2C(F)(F)F)n1C1CCCCC1)N(C)C (stereo unspecified) | ? | 1% | 13µM* | 0% | 20% | -10%
COc1ccccc1-c1n[nH]c(=S)n1Cc1ccccc1 | . | 7% | . | 0% | -8% | -17%
Cc1ccc(-c2cc(C(=O)N/N=C\c3cnn(C)c3C)c3ccccc3n2)cc1C | -24% | -20% | 11µM* | 8% | 0% | 18%
COC(=O)C1=C(c2ccc(-c3ccccc3)c(F)c2)C[C@@H]2CC[C@H]1N2C(=O)NC1CC1 | . | 10µM* | . | -2% | -6% | -13%
Cc1ccc(CCC(=O)Nc2ccc(S(N)(=O)=O)cc2)o1 | 0% | ? | -6% | 14µM* | 4% | -5%
Cc1cc(C)c(NC(=O)CSc2ncc3c(n2)-c2cc(Cl)ccc2N(C)S3(=O)=O)c(C)c1 | . | . | 18%[46.1 µM] | 22% | . | -25%
O=C1CC(N2CCC(c3nc4ccccc4[nH]3)CC2)C(=O)N1c1ccccc1F (stereo unspecified) | ? | 12% | 11% | 32µM* | 35µM* | -3%
CC(C)(C)Nc1ncnc2sc(-c3ccccc3)cc12 | . | ? | . | -19% | 3% | ?
O=S(=O)(NCCc1csc(-c2cccc(F)c2)n1)c1cc(F)ccc1F | . | . | -3%[46.1 µM] | -2% | . | 32%
Cc1ccc(C(=O)Nc2nnc(SCC(=O)N3CCCc4ccccc43)s2)cc1 | ? | 15% | 3.5µM* | 6% | -7% | ?
COC(=O)C1=C(c2cccc(OCc3ccccc3)c2)C[C@@H]2CC[C@H]1N2C(=O)NCc1ccc(C(F)(F)F)cc1 | . | 10µM* | . | -1% | -9% | -11%
Cc1ccc2c(c1)NC(=O)C(CC(=O)NCCCN1CCCC1=O)O2 (stereo unspecified) | . | 9% | . | -21% | 10% | -11%
CCC(C)NC(=O)c1ccc2c(c1)N=C(C)c1cc(C)ccc1S2 (stereo unspecified) | ? | . | -17%[46.1 µM] | 2% | . | -18%
COCCNC(=O)/C(C#N)=C/c1cccc(/C=C(\C#N)C(=O)NCCOC)c1 | ? | 10µM* | ? | -19% | -1% | 14µM*
CCc1noc(C)c1C(=O)N1CCN(c2ccc([N+](=O)[O-])cc2)CC1 | . | . | . | . | -10% | ?
COc1ccc(CNC(=O)Cc2ccc(NC(=O)N3CCSc4ncccc43)cc2)cc1 | . | . | -1%[46.1 µM] | 0% | . | -14%
COc1ccc(Cl)cc1NC(=O)CN(C)CC(=O)Nc1c(C)n(C)n(-c2ccccc2)c1=O | . | 3.5µM* | . | -11% | -11% | -23%
CCc1cccc(C)c1NC(=O)C(CC)Sc1nncn2c1cc1occc12 (stereo unspecified) | . | . | -5%[46.1 µM] | -6% | . | 0%
COc1ccc(CSC(=N)N)cc1[N+](=O)[O-] | ? | ? | ? | 11% | -2% | -37%
COc1cc(/C=N/NC(=O)c2cc(-c3ccccc3)sc2N)cc(OC)c1OC | ? | ? | 16µM* | 7% | 4% | -25%
CCCCOc1ccc(CN=C(N)N)cc1Cl | . | 10µM* | . | 6% | 1% | ?
Cc1csc2nc(COc3ccc(NC(=O)COc4ccc(F)cc4)cc3)cc(=O)n12 | -13%[46.1 µM] | . | -4%[46.1 µM] | 0% | . | -10%
Cc1ccccc1NC(=S)c1ccc2ccccc2n1 | . | ? | . | 50µM* | -5% | 27%
SMILES | Marburg entry inh | HCV inhibitor | LASV entry inh | Sm TGR inh | RE007 growth inh | FMDV inh
COc1ccc2ccc3cccc[n+]3c2c1 | . | ? | . | . | -5% | 0%
CC(C)(C)c1ccc(C(=O)N2CCN(S(=O)(=O)c3ccc(Br)s3)CC2)cc1 | . | ? | . | -3% | -5% | ?
Cc1cc2nn(-c3ccc(F)cc3)nc2cc1N | 5µM* | -23% | ? | ? | -17% | -30%
Cn1c(=O)c2c(nc(NN=C3CCCCC3)n2C)n(C)c1=O | -6%[46.1 µM] | 8% | -3% | 13µM* | -25% | -2%
COc1ccc(N2CC(NC(=O)C(=O)c3c(C)[nH]c4ccccc34)CC2=O)cc1 (stereo unspecified) | . | . | -1%[46.1 µM] | 3% | . | -7%
CCN(CC)S(=O)(=O)c1ccc2c(c1)N(CC(=O)Nc1ccc(F)cc1F)C(=O)C1CCCN21 (stereo unspecified) | . | . | -9%[46.1 µM] | -3% | . | -5%
COc1cc2cnc(-c3ccccc3)c(-c3ccc([N+](=O)[O-])cc3)c2cc1OC | . | 3% | . | -25% | -11% | 5%
Cc1cc(C)c(Cc2c(C)nc3c(C(=O)NCc4ccco4)cnn3c2C)c(C)c1 | ? | 8.9µM* | -15% | -7% | 0% | 18µM*
COc1ccc(NC(=O)CSc2nncn3c2cc2occc23)c(OC)c1 | . | . | 16%[46.1 µM] | -26% | . | -24%
CC(C)CN(CCOc1cccc(N2C(=O)C3=C(CCCC3)C2=O)c1)CC(C)C | -30% | 9% | 8% | 0% | -8% | ?
CCN1C(=O)[C@H]2[C@H]3[C@H](O)[C@H](O)C/C(=N/OC[C@@H]4O[C@H](c5ccccc5)C=C[C@@H]4Oc4ccc(OC)cc4)[C@@H]3CC[C@@H]2C1=O | -28%[14.2 µM] | . | . | . | . | .
COc1ccc(NC(=O)CSc2nc3ccccc3n2CC(=O)Nc2cccc(C)c2C)cc1 | . | . | -9%[46.1 µM] | -2% | . | -20%
COc1ccc(C)cc1NC(=O)c1oc2ccc(S(=O)(=O)N3CCC4(CC3)OCCO4)cc2c1C | . | . | 8%[46.1 µM] | 12% | . | -13%
O=c1[nH]c(SCc2c(F)cccc2Cl)nc2c1CCCC2 | 9%[46.1 µM] | . | -6%[46.1 µM] | -9% | . | -13%
COC(=O)C1=C(c2ccc(OCc3ccccc3)cc2)C[C@@H]2CC[C@H]1N2C(=O)NCc1cccc(C(F)(F)F)c1 | . | 13µM* | . | -3% | 2% | -8%
Cc1c(/C=N/NC(=O)c2ccc(O)cc2)c2ccccn2c1C(=O)c1ccc(F)cc1 | ? | ? | 11µM* | 7% | -22% | ?
CC(=O)Oc1cccc(C2=CC(=O)CC(C)(C)C2=O)c1 | . | . | . | . | -3% | 0%
CCCNS(=O)(=O)c1ccc(OCC(=O)N2CCN(Cc3ccccc3)CC2)cc1 | ? | -14% | 18µM* | 8% | -5% | 0%
O=C(/C=C/c1ccco1)NC(=S)Nc1cccc(C(=O)O)c1 | -14%[46.1 µM] | 9% | 28%[46.1 µM] | 4.5µM* | 2% | -8%
Cc1ccc(NC(=O)c2cc(-c3ccc(C)o3)nc3ccccc23)cc1 | -20% | -9% | 13% | 25µM* | 25µM* | .
CCOC(=O)N1CCN(C(=O)c2ccc3c(=O)n(Cc4ccc(Cl)cc4)c(=S)[nH]c3c2)CC1 | ? | -1% | -7% | 9% | -10% | ?

Source: PubChem BioAssay (National Center for Advancing Translational Sciences (NCATS))
